Source: the supplement of paper PMC10849652
About 8,800 targets were measured; listed, in parts, are those with a hit and a random draw of the rest. About 0.5% of all pairs of compound and target were hits. Unmarked numbers belong to inactive results.

compound: Cc1sc2c(c1C)C(c1ccc(Cl)cc1)=N[C@@H](CC(=O)OC(C)(C)C)c1nnc(C)n1-2; experiment: log2 fold change, soluble protein after heating vs DMSO (PISA); higher = thermal stabilisation; K562 lysate, 10 uM; active = over 0.2 and 3.5 SD of the protein, either way, in both replicates (recomputed)
How it was run: (§1)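 Thermal stability, expressed as log-two fold change relative to solvent controls, is given from duplicates. Crude K562 extract in PBS pH 7.4 with 1 mM MgCl2, at 1 mg/mL protein, was treated with 10 μM compound for 30 min and heated in aliquots for 3 min across 48°C-58°C. After pooling, adjustment to 0.5% NP-40 at 4°C and centrifugation at 21,000xg for 90 min, supernatant protein was measured by TMTpro 16plex LC-MS/MS with channel sums equalised.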

UniProt P28702, sequence (P28702 whole entry, looked up): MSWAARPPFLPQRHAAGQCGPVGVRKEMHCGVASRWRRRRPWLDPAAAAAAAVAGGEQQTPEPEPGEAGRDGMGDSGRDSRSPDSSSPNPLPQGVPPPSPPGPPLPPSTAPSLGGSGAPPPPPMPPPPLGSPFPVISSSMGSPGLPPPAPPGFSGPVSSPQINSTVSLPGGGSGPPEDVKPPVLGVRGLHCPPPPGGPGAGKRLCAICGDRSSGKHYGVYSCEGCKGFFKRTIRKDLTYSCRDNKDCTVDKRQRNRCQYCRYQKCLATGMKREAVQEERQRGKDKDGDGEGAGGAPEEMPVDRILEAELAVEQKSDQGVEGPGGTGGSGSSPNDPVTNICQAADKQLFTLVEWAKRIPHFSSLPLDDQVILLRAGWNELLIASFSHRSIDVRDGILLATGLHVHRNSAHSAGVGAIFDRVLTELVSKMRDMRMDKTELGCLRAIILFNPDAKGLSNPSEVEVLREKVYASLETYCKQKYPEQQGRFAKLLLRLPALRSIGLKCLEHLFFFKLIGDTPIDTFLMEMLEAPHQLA
UniProt Q5XPI4, sequence (Q5XPI4 whole entry, looked up): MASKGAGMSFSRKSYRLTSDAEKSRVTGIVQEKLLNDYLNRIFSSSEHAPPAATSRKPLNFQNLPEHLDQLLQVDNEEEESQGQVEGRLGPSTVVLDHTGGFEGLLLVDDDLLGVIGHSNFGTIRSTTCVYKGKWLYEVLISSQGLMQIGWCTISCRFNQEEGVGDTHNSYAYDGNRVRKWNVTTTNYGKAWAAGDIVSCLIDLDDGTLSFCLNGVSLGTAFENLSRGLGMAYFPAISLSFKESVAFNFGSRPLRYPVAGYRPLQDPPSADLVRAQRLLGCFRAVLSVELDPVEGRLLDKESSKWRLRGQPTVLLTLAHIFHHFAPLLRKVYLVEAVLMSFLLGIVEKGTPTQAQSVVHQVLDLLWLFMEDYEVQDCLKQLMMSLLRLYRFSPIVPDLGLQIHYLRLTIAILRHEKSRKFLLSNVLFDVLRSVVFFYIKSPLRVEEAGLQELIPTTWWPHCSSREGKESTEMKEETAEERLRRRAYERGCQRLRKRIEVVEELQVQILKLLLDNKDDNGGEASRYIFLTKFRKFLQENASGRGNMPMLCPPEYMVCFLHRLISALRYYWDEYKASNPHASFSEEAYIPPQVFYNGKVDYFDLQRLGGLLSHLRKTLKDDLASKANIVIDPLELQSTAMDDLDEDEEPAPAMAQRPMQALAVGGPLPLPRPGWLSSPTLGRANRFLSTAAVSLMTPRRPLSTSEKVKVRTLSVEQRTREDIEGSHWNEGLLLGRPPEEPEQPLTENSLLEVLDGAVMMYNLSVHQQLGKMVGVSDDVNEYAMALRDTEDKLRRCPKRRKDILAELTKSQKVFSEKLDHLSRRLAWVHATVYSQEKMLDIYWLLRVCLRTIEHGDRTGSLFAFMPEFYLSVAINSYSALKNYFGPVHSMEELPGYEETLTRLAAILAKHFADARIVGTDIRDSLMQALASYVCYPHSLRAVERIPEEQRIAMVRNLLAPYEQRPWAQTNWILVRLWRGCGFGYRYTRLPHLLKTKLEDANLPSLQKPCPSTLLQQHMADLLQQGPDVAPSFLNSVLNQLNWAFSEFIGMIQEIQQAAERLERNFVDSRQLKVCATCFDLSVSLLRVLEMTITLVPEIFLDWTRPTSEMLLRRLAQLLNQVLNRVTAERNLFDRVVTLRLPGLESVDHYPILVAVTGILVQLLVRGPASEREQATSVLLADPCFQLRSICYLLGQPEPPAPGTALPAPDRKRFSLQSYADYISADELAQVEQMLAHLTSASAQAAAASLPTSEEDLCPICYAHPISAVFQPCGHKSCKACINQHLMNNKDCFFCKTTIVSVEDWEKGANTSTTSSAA
UniProt Q15418, sequence (Q15418 whole entry, looked up): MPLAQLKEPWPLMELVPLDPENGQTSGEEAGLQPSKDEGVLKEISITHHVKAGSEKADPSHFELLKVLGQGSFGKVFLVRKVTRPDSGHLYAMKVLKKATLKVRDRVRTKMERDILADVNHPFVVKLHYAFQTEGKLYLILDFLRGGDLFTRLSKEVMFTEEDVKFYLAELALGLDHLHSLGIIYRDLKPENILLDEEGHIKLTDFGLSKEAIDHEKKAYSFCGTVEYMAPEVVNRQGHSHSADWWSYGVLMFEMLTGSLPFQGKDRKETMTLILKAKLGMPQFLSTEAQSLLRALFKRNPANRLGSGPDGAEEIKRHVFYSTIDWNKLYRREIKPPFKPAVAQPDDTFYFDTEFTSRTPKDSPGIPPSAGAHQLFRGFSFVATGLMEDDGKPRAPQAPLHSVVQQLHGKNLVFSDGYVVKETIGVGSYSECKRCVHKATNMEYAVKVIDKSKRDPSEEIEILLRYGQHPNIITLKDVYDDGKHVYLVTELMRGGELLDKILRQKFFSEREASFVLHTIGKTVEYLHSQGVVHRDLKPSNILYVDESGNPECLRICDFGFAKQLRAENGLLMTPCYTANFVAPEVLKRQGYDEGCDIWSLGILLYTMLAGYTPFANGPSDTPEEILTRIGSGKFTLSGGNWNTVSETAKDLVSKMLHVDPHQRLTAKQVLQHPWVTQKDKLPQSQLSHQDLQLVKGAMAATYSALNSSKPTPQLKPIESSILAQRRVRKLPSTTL
UniProt Q53S08, sequence (Q53S08 whole entry, looked up): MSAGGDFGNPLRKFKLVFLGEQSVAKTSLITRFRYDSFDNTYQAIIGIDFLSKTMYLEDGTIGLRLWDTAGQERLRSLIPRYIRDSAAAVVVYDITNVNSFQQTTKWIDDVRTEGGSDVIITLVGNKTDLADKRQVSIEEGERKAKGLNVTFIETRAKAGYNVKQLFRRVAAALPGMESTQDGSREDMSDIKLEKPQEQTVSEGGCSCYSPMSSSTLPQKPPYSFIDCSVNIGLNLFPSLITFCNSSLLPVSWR
UniProt Q9H0U4, sequence (Q9H0U4 whole entry, looked up): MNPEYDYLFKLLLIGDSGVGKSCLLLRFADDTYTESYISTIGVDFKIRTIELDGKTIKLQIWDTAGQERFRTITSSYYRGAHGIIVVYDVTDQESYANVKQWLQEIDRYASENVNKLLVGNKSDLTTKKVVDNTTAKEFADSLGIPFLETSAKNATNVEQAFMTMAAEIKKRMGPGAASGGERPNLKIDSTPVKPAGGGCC
UniProt Q9UQR0, sequence (Q9UQR0 whole entry, looked up): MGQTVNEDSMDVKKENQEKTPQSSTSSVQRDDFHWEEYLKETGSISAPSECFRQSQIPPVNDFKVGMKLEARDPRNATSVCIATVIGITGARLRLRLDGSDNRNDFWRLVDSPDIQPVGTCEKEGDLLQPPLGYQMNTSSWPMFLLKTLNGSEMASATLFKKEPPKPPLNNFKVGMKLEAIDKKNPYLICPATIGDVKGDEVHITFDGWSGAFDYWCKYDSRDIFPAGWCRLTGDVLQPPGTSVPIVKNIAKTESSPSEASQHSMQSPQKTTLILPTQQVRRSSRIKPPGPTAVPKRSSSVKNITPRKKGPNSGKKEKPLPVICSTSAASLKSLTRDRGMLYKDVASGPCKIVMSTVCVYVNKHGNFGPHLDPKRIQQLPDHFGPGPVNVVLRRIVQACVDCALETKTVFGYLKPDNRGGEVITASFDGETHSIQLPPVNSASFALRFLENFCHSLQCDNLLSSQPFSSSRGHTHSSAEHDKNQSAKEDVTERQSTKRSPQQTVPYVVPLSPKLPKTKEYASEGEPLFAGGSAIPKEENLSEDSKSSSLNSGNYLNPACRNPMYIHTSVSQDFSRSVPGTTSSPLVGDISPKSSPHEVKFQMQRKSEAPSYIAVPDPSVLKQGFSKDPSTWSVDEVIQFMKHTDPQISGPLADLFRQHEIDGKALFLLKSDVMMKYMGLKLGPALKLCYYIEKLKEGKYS
UniProt Q96DM3, sequence (Q96DM3 whole entry, looked up): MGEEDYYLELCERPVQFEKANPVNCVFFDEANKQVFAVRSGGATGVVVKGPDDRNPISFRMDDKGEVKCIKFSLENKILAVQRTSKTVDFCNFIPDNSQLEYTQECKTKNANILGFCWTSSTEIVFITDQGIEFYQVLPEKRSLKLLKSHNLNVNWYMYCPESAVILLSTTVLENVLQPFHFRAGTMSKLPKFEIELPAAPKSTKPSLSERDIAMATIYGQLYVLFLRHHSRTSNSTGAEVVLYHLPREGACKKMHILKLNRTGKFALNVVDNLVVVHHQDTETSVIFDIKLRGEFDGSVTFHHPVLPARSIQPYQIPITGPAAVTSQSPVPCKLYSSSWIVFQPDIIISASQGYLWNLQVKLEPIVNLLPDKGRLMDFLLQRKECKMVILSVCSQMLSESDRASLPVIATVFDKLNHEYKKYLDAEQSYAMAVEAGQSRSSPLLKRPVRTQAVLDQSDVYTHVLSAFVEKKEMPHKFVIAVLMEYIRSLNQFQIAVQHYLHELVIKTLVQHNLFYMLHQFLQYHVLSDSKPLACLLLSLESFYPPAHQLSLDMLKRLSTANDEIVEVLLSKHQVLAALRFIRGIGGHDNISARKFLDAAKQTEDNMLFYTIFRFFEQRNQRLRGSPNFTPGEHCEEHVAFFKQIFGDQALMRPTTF
UniProt O15541, sequence (O15541 whole entry, looked up): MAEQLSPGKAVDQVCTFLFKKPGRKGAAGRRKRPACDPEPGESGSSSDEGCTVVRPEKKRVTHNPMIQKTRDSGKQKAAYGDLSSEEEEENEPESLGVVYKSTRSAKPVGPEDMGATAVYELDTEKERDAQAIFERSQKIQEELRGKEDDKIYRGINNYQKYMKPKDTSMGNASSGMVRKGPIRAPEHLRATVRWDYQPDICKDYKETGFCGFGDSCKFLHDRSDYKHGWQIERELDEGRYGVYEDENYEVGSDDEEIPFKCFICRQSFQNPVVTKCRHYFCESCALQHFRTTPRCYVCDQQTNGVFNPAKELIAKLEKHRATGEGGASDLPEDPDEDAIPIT
UniProt P60059, sequence (P60059 whole entry, looked up): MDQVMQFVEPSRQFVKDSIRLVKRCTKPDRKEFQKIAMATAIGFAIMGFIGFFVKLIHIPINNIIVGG
UniProt Q00765, sequence (Q00765 whole entry, looked up): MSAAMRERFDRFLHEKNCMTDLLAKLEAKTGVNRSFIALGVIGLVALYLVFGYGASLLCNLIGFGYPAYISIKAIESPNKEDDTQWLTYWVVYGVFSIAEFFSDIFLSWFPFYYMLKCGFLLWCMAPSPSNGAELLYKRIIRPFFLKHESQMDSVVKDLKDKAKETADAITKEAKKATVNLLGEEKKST

Target | log2 fold change
RXRB isoform 3 (UniProt P28702) | -0.057
RMC1 (UniProt Q96DM3) | 0.05
RAC2 (UniProt P15153) | 0.067
RNF113A (UniProt O15541) | -0.065
RAPGEF2, A0A2R8YGD3 | -0.003
REEP6 (UniProt Q96HR9) | -0.107
RBBP7 (UniProt Q16576) | -0.042
RIOK1 (UniProt Q9BRS2) | -0.006
RECQL5 (UniProt O94762) | -0.174
RABEPK (UniProt Q7Z6M1) | 0.017
RPL37A (UniProt P61513) | 0.191
RAB1B (UniProt Q9H0U4) | 0.013
RBM23 isoform 2 (UniProt Q86U06) | 0.011
RNF170 (UniProt Q96K19) | 0.285
RNF123 (UniProt Q5XPI4) | 0.005
SEC61G (UniProt P60059) | -0.065

Target | log2 fold change
RBMX (UniProt P38159) | -0.015
QRSL1 (UniProt Q9H0R6) | 0.041
SCML2 (UniProt Q9UQR0) | -0.032
RPS6KA1 (UniProt Q15418) | 0.015
REEP5 (UniProt Q00765) | 0.022
RAB6D (UniProt Q53S08) | -0.003
RAB27A (UniProt P51159) | -0.013
SCAF1 (UniProt Q9H7N4) | -0.007
RARS (UniProt P54136) | 0.028
ROCK1 (UniProt Q13464) | -0.016
RAD50 isoform 2 (UniProt Q92878) | 0.008
RANBP2 (UniProt P49792) | 0.003
RPS6KA3 (UniProt P51812) | 0.009
RPS29 (UniProt P62273) | 0.328
SESN2 (UniProt P58004) | -0.004

compound: c1ccc([C@@H]2C[C@H]2NC2CCNCC2)cc1; experiment: as above
How it was run: as §1

Target | log2 fold change
RXRB isoform 3 (UniProt P28702) | 0.06
RMC1 (UniProt Q96DM3) | 0.007
RAC2 (UniProt P15153) | 0.028
RNF113A (UniProt O15541) | -0.066
RAPGEF2, A0A2R8YGD3 | -0.32 (active)
REEP6 (UniProt Q96HR9) | -0.181
RIOK1 (UniProt Q9BRS2) | -0.015
RECQL5 (UniProt O94762) | 0.064
RABEPK (UniProt Q7Z6M1) | -0.071
RPL37A (UniProt P61513) | 0.166
RAB1B (UniProt Q9H0U4) | -0.17
RBM23 isoform 2 (UniProt Q86U06) | -0.002
RNF170 (UniProt Q96K19) | -0.026
RNF123 (UniProt Q5XPI4) | 0.047
SEC61G (UniProt P60059) | -0.225
RBMX (UniProt P38159) | -0.072
QRSL1 (UniProt Q9H0R6) | 0.094
SCML2 (UniProt Q9UQR0) | 0.02
RPS6KA1 (UniProt Q15418) | -0.047
REEP5 (UniProt Q00765) | -0.092
RAB6D (UniProt Q53S08) | -0.045
RAB27A (UniProt P51159) | 0.181
SCAF1 (UniProt Q9H7N4) | 0.019
RARS (UniProt P54136) | 0.091
ROCK1 (UniProt Q13464) | -0.008
RAD50 isoform 2 (UniProt Q92878) | 0.009
RANBP2 (UniProt P49792) | 0.02
RPS6KA3 (UniProt P51812) | -0.061
RPS29 (UniProt P62273) | 0.398
SESN2 (UniProt P58004) | -0.01
